Of roughly 7,900 targets only a part is listed; those with a hit were picked by preference. About 0.6% of all pairs of compound and target were hits. Values without a mark were called inactive.
Columns and labels:
Assay in all cases: log2 fold change, soluble protein after heating vs DMSO (PISA); higher = thermal stabilisation; K562 cells, 10 uM, 30 min; active = over 0.2 and 3.5 SD of the protein, either way, in both replicates (recomputed)
YAE1 = YAE1 (UniProt Q9NRH1)
Outline: (§1)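 Soluble protein was quantified by TMTpro 16plex LC-MS/MS after channel sums were equalised. It was obtained as the supernatant after 21,000xg for 90 min from pooled aliquots of K562 cells (2×10^6 cells/mL, 10 μM compound, 30 min) heated for 3 min across 48°C-58°C and extracted in PBS with 0.5% NP-40 at 4°C. Thermal stability values are relative to control samples and come from duplicates. They are given as log2 fold changes.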

YBX1 = YBX1 (UniProt P67809)
Chain of YBX1 (P67809 whole entry, looked up): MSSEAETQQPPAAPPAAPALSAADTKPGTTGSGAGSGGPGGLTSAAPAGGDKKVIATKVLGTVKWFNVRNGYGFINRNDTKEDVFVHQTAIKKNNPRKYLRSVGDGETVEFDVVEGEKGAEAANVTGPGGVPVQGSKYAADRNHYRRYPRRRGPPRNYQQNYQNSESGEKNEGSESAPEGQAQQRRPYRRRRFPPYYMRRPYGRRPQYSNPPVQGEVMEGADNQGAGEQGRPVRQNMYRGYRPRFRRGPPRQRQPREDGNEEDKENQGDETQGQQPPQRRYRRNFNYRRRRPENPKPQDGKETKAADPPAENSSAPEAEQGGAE
Outline: as §1

YES1 = YES1 (UniProt P07947)
Chain of YES1 (P07947 whole entry, looked up): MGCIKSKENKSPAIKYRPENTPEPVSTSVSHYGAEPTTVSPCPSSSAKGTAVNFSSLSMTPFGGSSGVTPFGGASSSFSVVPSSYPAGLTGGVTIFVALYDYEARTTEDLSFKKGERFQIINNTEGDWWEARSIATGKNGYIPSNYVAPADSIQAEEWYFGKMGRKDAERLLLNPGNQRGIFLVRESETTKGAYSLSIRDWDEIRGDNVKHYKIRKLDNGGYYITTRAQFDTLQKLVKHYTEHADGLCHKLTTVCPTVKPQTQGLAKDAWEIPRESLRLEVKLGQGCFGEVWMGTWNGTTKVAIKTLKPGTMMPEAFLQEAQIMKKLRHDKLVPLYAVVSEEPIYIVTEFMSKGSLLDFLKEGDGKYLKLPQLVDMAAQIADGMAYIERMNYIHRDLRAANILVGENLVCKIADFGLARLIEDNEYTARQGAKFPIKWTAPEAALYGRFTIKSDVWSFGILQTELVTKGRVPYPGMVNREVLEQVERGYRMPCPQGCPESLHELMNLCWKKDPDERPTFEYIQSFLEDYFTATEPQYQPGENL
Outline: as §1

YIPF4 = YIPF4 (UniProt Q9BSR8)
Chain of YIPF4 (Q9BSR8 whole entry, looked up): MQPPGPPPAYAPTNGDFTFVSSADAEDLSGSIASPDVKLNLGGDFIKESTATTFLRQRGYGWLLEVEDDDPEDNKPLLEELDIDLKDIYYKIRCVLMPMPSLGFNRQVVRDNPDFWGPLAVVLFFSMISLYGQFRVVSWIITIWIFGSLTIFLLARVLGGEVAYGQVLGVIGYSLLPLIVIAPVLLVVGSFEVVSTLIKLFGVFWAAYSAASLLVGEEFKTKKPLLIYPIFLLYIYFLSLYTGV
Outline: as §1

YIPF5 isoform 3 = YIPF5 isoform 3 (UniProt Q969M3)
Chain of YIPF5 isoform 3 (Q969M3 whole entry, looked up, canonical isoform): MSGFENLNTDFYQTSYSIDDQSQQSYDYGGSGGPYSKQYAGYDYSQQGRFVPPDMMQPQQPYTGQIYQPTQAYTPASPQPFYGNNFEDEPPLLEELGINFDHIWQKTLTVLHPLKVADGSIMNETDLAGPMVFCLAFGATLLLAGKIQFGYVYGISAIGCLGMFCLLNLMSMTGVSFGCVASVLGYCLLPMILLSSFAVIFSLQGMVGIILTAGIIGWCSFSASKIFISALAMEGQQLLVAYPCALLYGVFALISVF
Outline: as §1

YIPF6 = YIPF6 (UniProt Q96EC8)
Chain of YIPF6 (Q96EC8 whole entry, looked up): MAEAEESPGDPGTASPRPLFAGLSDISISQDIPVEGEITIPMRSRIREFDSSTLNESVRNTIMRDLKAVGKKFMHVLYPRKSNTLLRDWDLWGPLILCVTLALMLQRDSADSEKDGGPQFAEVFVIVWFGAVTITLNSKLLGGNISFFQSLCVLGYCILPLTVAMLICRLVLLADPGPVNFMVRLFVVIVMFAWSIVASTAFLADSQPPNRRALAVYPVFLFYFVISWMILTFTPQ
Outline: as §1

YLPM1 = YLPM1 (UniProt P49750)
Outline: as §1

YOD1 = YOD1 (UniProt Q5VVQ6)
Chain of YOD1 (Q5VVQ6 whole entry, looked up): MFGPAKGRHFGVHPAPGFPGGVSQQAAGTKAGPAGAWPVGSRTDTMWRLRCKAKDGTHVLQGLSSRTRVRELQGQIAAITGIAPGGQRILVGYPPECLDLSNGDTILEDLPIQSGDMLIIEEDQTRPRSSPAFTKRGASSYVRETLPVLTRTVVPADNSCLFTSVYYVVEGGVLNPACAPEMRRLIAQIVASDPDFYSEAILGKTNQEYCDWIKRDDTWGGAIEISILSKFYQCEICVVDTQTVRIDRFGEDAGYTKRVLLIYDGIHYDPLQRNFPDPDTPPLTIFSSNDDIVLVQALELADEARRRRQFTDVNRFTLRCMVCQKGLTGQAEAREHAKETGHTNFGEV
Outline: as §1

YPEL5 = YPEL5 (UniProt P62699)
Chain of YPEL5 (P62699 whole entry, looked up): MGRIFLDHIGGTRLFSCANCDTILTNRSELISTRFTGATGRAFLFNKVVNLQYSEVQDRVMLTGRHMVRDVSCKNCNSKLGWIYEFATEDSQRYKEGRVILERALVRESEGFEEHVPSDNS
Outline: as §1

YWHAB = YWHAB (UniProt P31946)
Chain of YWHAB (P31946 whole entry, looked up): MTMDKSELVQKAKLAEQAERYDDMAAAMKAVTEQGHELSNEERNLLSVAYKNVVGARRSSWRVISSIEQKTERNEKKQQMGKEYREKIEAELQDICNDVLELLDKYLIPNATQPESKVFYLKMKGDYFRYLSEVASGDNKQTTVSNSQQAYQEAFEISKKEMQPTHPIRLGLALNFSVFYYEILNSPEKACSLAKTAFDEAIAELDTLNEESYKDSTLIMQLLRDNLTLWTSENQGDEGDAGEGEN
Outline: as §1

YWHAQ = YWHAQ (UniProt P27348)
Chain of YWHAQ (P27348 whole entry, looked up): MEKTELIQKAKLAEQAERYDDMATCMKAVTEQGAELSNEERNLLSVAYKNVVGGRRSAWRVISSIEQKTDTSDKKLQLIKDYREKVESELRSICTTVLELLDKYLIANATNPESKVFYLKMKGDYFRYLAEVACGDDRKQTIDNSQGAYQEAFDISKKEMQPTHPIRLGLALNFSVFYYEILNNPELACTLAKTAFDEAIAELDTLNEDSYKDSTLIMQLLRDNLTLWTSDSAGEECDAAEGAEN
Outline: as §1

YWHAZ [1] = target: YWHAZ (UniProt P63104)
Chain of YWHAZ (UniProt P63104) (P63104 whole entry, looked up): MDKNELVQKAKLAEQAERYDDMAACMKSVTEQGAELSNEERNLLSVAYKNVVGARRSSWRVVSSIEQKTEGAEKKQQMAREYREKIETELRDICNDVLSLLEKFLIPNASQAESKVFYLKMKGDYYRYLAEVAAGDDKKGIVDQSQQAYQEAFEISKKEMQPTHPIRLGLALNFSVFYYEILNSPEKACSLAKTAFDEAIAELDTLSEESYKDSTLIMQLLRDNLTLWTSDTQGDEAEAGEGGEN
Outline: as §1

YY1 = YY1 (UniProt P25490)
Outline: as §1

ZADH2 = ZADH2 (UniProt Q8N4Q0)
Chain of ZADH2 (Q8N4Q0 whole entry, looked up): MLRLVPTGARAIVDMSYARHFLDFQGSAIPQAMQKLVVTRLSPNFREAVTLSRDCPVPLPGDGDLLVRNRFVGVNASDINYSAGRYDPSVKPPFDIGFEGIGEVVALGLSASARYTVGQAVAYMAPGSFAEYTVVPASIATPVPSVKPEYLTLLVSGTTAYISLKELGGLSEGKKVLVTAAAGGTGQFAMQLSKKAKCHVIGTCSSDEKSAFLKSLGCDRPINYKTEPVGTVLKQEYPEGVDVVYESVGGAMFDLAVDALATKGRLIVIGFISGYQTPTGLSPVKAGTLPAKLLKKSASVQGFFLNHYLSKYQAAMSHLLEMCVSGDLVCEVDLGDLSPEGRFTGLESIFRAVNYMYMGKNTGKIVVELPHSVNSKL
Outline: as §1

ZBTB21 = ZBTB21 (UniProt Q9ULJ3)
Outline: as §1

ZBTB43 = ZBTB43 (UniProt O43298)
Chain of ZBTB43 (O43298 whole entry, looked up): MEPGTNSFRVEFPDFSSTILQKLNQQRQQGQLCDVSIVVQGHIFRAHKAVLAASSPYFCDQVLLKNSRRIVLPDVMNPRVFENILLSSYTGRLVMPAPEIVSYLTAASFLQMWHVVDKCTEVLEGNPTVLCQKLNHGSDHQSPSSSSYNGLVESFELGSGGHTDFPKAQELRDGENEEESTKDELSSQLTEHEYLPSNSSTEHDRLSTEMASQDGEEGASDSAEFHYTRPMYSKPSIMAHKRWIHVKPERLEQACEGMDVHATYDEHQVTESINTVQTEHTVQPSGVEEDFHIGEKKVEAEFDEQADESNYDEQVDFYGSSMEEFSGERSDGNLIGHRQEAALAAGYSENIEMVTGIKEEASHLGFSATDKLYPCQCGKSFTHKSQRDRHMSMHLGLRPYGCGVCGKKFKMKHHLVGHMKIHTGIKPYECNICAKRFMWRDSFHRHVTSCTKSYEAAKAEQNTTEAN
Outline: as §1

ZC3H18 = ZC3H18 (UniProt Q86VM9)
Outline: as §1

ZBTB17 isoform 2 = ZBTB17 isoform 2 (UniProt Q13105)
Chain of ZBTB17 isoform 2 (Q13105 whole entry, looked up, canonical isoform): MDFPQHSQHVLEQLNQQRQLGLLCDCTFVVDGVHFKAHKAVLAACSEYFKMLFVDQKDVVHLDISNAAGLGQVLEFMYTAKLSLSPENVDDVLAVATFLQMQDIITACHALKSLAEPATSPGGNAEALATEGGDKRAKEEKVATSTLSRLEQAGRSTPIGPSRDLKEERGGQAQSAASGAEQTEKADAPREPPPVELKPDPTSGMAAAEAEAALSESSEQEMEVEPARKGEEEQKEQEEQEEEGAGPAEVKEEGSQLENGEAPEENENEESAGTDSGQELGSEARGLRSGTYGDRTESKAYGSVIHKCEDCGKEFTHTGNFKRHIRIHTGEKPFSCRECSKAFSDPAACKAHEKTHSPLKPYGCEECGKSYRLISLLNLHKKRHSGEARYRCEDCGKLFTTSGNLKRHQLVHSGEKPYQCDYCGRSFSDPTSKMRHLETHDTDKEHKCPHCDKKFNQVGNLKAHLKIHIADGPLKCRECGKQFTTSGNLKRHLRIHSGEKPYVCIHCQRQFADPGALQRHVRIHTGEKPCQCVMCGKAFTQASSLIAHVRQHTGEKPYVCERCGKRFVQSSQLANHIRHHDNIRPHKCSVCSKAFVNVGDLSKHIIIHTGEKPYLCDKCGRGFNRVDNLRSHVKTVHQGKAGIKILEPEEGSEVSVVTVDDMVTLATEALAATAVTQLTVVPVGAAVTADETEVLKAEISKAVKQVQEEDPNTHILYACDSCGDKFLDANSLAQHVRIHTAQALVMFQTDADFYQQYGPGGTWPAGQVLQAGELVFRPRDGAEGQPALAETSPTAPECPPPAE
Outline: as §1

YWHAZ [2] = target: YWHAZ (UniProt E7ESK7)
Outline: as §1

Chain of YAE1 (Q9NRH1 whole entry, looked up): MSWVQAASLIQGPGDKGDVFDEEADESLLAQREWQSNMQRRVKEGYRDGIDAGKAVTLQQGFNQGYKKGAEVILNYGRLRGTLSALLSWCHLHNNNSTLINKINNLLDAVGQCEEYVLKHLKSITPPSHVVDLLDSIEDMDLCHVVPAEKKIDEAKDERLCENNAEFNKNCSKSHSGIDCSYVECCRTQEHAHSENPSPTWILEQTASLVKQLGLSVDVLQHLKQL

SMILES	log2 fold change (YAE1)	log2 fold change (YBX1)	log2 fold change (YES1)	log2 fold change (YIPF4)	log2 fold change (YIPF5 isoform 3)	log2 fold change (YIPF6)	log2 fold change (YLPM1)	log2 fold change (YOD1)	log2 fold change (YPEL5)	log2 fold change (YWHAB)	log2 fold change (YWHAQ)	log2 fold change (YWHAZ [1])	log2 fold change (YY1)	log2 fold change (ZADH2)	log2 fold change (ZBTB21)	log2 fold change (ZBTB43)	log2 fold change (ZC3H18)	log2 fold change (ZBTB17 isoform 2)	log2 fold change (YWHAZ [2])
Cc1cc(Nc2cc(CN3CCOCC3)c3nc(C)c(Cc4ccc(Cl)cc4F)n3n2)n[nH]1 [gandotinib]	0.007	0.334	-0.447	-0.086	-0.1	-0.019	-0.117	-0.149	-0.095	-0.25 (active)	-0.071	0.084	-0.012	0.128	0.074	0.043	0.017		
C#Cc1cccc(Nc2ncnc3cc(OCCOC)c(OCCOC)cc23)c1 [erlotinib]	0.055	-0.173	-0.145	0.004	0.011	-0.017	0.084	0.064	0.049	0.011	-0.07	0.011	-0.019	0.005	0.235	0.081	-0.066	-0.048	
Cc1cccc(CC(=O)N2CCc3c2ccc(-c2cn(C)c4ncnc(N)c24)c3F)n1	0.008	-0.024	0.007	-0.042	0.06	-0.006	-0.05	0.041	0.198	-0.058	0.694 (active)	0.029	0.003	-0.041	0.016	-0.025	-0.063		
COC(=O)[C@H](CCSC)NC(=O)c1ccc(NC[C@@H](N)CS)cc1-c1ccccc1	0.059	0.113	-0.006	0.088	0.046	0.041	-0.014	-0.016	-0.23	0.016	0.019	-0.002	0.014	0.052	-0.022	0.018	0.045		
Cc1cc(Nc2cc(N3CCN(C)CC3)nc(Sc3ccc(NC(=O)C4CC4)cc3)n2)n[nH]1 [tozasertib]	0.033	-0.041	-0.45	0.079	-0.089	-0.066	-0.051	0.043		0.019	0.046	0.045	0.099	0.014	-0.219	0.063	0.061	0.299	0.176
CCn1cc(-c2ccnc3[nH]c(-c4cccc(CN(C)C)c4)cc23)c(-c2ccc(NC(=O)N(C)C)cc2)n1	-0.015	0.249	-0.241	0.037	0.06	0.103	-0.012	-0.101	-0.072	0.014	0.143	-0.042	0.002	0.13	-0.073	0.028	0.068		
NC(=O)Nc1cc(-c2cccc(F)c2)sc1C(=O)N[C@H]1CCCNC1	-0.023	0.025		0.066	0.023	-0.081	-0.023	-0.079	0.114	-0.027	0.065	0.098	0.037	-0.074	-0.083	-0.018	-0.037	-0.032	
NCC(=O)Nc1ccc(-n2nc(C(F)(F)F)cc2-c2ccc3c(ccc4ccccc43)c2)cc1	-0.011	0.055	0.001	-0.004	0.021	0.071	-0.069	-0.015	0.129	-0.007	0.457	0.084	-0.009	0.017	-0.042	0	-0.012		
O=C(CCCCCCC(=O)Nc1ccccc1)NO [vorinostat]	0.044	-0.056	0.069	-0.046	0.156	-0.035	0.024	0.033	0.028	-0.02	0.39	-0.013	0.134	0.002	0.079	-0.005	0.091		
Cc1cn(-c2cc(NC(=O)c3ccc(C)c(Nc4nccc(-c5cccnc5)n4)c3)cc(C(F)(F)F)c2)cn1 [nilotinib]	-0.023	0.033	-0.033	0.046	0.021	0.063	-0.044	-0.061	-0.237	0.039	0.018	0.04	-0.033	0.04	0.023	-0.157	0.099		
CC[C@H](C)n1cc(C)c2c(C(=O)NCc3c(C)cc(C)[nH]c3=O)cc(-c3ccc(N4CCNCC4)nc3)cc21	0.02	-0.063	0.112	-0.016	-0.041	-0.039	0.067	0.081	0.109	0.009	0.072	0.008	0.061	0.526 (active)	0.059	-0.187	0.032		
CCN(CC)Cc1ccc2cc(COC(=O)Nc3ccc(C(=O)NO)cc3)ccc2c1 [givinostat]	-0.017	-0.056	0.016	-0.048	-0.053	-0.028	0.061	0.024	-0.009	-0.026	-0.039	-0.001	0.02	-0.066	-0.045	-0.006	0.106	-0.011	
CS(=O)(=O)N1CCN(Cc2cc3nc(-c4cccc5[nH]ncc45)nc(N4CCOCC4)c3s2)CC1 [pictilisib]	0.021	0.033	0.093	0.15	0.027	0.107	0.065	-0.001	0.172	0.002	-0.142	-0.037	-0.021	0.14	-0.035	0.027	-0.019		
Cc1nc(Nc2n[nH]c3c2CN(C(=O)N[C@H](CN(C)C)c2ccccc2)C3(C)C)c2sccc2n1	0.104	0.149	-0.746 (active)	0.004	0.016	-0.042	-0.075	-0.089	-0.118	-0.002	-0.033	-0.015	-0.304 (active)	-0.127	-0.093	0.043	-0.145		
Cc1ncc(-c2ccnc(Nc3ccc(S(C)(=O)=O)cc3)n2)n1C(C)C	0.042	0.013	-0.051	-0.005	-0.03	-0.023	-0.011	-0.018	0.036	0	-0.026	-0.003	-0.207	0.066	0.061	0.16	-0.162		
CN1CCC(CNc2ccc3ncc(-c4cccc(OC(F)(F)F)c4)n3n2)CC1	0.057	0.348	-0.326	0.101	-0.288	0.155	-0.113	-0.305 (active)	-0.094	-0.042	0.585	0.035	-0.21	0.023	-0.149	0.032	-0.044		
O=C(Nc1cccc(Nc2ncc(Br)c(NCCc3cnc[nH]3)n2)c1)N1CCCC1	-0.084	0.103	-0.139	-0.033	0.033	-0.013	-0.083	-0.012		0.006	-0.089	0.011	-0.065	0.001	0.107	-0.052	-0.126	-0.014	-0.031
CON(C)C(=O)N1N=C(c2cc(F)ccc2F)S[C@@]1(CCCN)c1ccccc1 [filanesib]	0.133	0.202		0.077	0.017	-0.08	0.083	-0.067	0.413	-0.044	-0.086	-0.027	-0.006	0.065	0.075	-0.024	0.217	-0.026	
CC1=C(C(=O)Nc2cc3cn[nH]c3cc2F)C(c2ccc(C(F)(F)F)cc2)CC(=O)N1 (stereo not drawn)	-0.001	0.044	-0.012	-0.019	-0.007	0.055	-0.01	0.023	0.058	0.001	0.107	0.058	0.059	-0.014	0.033	-0.04	0.022		
Nc1ccccc1NC(=O)c1ccc(CNC(=O)OCc2cccnc2)cc1 [entinostat]	0.011	-0.073		-0.04	-0.05	0.228	-0.064	-0.143	-0.187	-0.042	0.116	0.032	0.053	-0.04	-0.074	-0.091	0.021	-0.14	
CS(=O)(=O)c1ccc(-c2cnc(N)c(C(=O)Nc3ccccc3)n2)cc1	0.011	-0.101		0.013	-0.093	0.199	-0.051	0.117	0.152	0.017	-0.013	-0.017	-0.061	-0.063	0.048	0.021	-0.056	-0.013	
CCCS(=O)(=O)Nc1ccc(F)c(C(=O)c2c[nH]c3ncc(-c4ccc(Cl)cc4)cc23)c1F [vemurafenib]	0.019	-0.12	-0.159	0.03	-0.021	-0.15	0.017	-0.001	-0.068	0.021	0.284	0.037	0.03	0	-0.032	0.044	-0.025		
CN1CCN(c2nc(C3=C(c4c[nH]c5ccccc45)C(=O)NC3=O)c3ccccc3n2)CC1 [sotrastaurin]	0.074	0.016		0.113	0.034	-0.648 (active)	0.021	0.034	-0.102	0.031	-0.043	-0.01	-0.092	-0.015	0.022	0.027	-0.11	0.03	
COc1cc2ncnc(Nc3ccc(F)c(Cl)c3)c2cc1OCCCN1CCOCC1 [gefitinib]	-0.016	-0.096	-0.045	0.038	0.024	0.005	0.002	0.006	-0.239	-0.001	0.007	0.005	-0.076	-0.029	-0.125	0.025	-0.033		
NC1(Cc2ccc(Cl)cc2)CCN(c2ncnc3[nH]ccc23)CC1	-0.022	-0.159	-0.059	-0.016	0.126	-0.015	0.102	-0.037		0.028	0.029	0.059	0.066	0.008	0.024	-0.053	-0.124	-0.199	0.07
CNC(=O)c1ccc(Nc2ncc(C(F)(F)F)c(NCc3nccnc3N(C)S(C)(=O)=O)n2)cc1 [defactinib]	0.026	0.301	-0.199	-0.016	-0.019	-0.041	-0.019	-0.103	-0.073	-0.022	0	0	-0.299 (active)	0.025	-0.033	0.063	-0.234		
Cc1ccc2c(=O)c3ccccc3n(CCCN)c2c1C	0.022	-0.637 (active)	0.043	0.215	-0.006	0.145	0.023	0.063		-0.072	-0.055	-0.009	-0.433 (active)	0.038	-0.183	-1.06 (active)	-0.612 (active)	1.05 (active)	0.029
Cc1ccc(NC(=O)c2cccc(C(C)(C)C#N)c2)cc1Nc1ccc2ncn(C)c(=O)c2c1	0.056	0.041		0.013	0.042	-0.131	-0.095	0.067	-0.131	0.016	0.184	0.025	0.035	0.453 (active)	-0.03	0.004	0	0.018	
NC(=O)c1ccc2nc(-c3ccc(Oc4ccc(Cl)cc4)cc3)[nH]c2c1	0	-0.033	0.049	-0.039	0.012	0.005	0.033	0.019	-0.021	-0.012	-0.021	0.011	0.03	0.052	0.053	0.037	0.045	0.03	
CN1CCc2c(c3ccccc3n2Cc2ccc(C(=O)NO)cc2)C1 [Tubastatin A]	-0.018	0.022	0.094	-0.028	-0.103	-0.01	0.039	0.072		-0.014	-0.026	-0.004	-0.011	-0.007	-0.132	-0.018	0.129	0.049	0.102

— the supplement of paper PMC10849652
